# Hit rate of the full screen: of about 2,100 compounds, about 650 (31%) were called active. Not shown: some 16% with an inconclusive outcome. This is one part of the list. A number with no mark means an inactive call. Calls come from the whole dose curve; as a rule, active = well fitted inhibition curve with a large enough effect; inconclusive = small, poorly fitted or top-dose-only effect; inactive = flat fitted curve, though single readings scatter.
# Test: qHTS for inhibitors of Vif-A3G interactions: Cherry picks; note: nearly all actives have a fitted effect of over 80% in size; for activity, negative = fluorescence increase: % of control where 0% means no effect
# Conditions: HeLa A3G-eYFP + Vif (tagged APOBEC3G with the HIV-1 protein that degrades it), 24 h; Potency: eYFP fluorescence increase; series mostly up to 36.9 µM; activity, negative = fluorescence increase: at the top concentration
# Method in brief: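 HeLa cells stably expressing A3G-eYFP and Vif, cultured overnight then exposed to compounds at several concentrations for 24 hours at 37 C, 5% CO2; cellular yellow fluorescence (488 nm ex, 500-530 nm em) imaged on Acumen, MG132 positive control.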
# Potency is the fitted concentration of half-maximal effect.
Structure (SMILES),"activity, negative = fluorescence increase",Potency
CCCN1C(=O)C(Cc2nc3ccccc3c(=O)n2CC)c2cc(Br)ccc21 (configuration not stated),-3.57% [at 46.1 µM],–
Cc1ccc2c(c1)Oc1ccc(NC(=O)CCl)cc1C(=O)N2,1.67%,–
CC(=O)Nc1ccc2nc(NC(=O)c3ccc([N+](=O)[O-])o3)sc2c1,1.09%,–
COc1ccc(-c2cc(C(F)F)n3ncc(C(=O)N4CCc5ccccc54)c3n2)cc1,-9.78%,–
CCOC(=O)C1=C(Cc2ccc(Cl)cc2)C(=O)c2ccccc2C1=O,–,16.4 µM (active)
Cc1ccc(NC(=O)c2ccc(NCc3ccco3)c([N+](=O)[O-])c2)cc1Cl,–,18.4 µM (active)
COc1ccc(-c2coc3cc4oc(=O)cc(-c5ccccc5)c4cc23)cc1F,-6.21%,–
O=C1/C(=C/c2c[nH]c3ccccc23)CCC/C1=C\c1c[nH]c2ccccc12,–,18.4 µM (active)
CCN(CC)c1ccc(/C=C2\SC(N)=NC2=O)cc1,-29.5%,–
O=C(Cc1ccccc1)N/N=C/c1ccc(-c2ccc([N+](=O)[O-])cc2)o1,–,17.7 µM (active)
O=C(NC(=S)N1CCN(c2ccccn2)CC1)c1ccccc1,-8.21% [at 46.1 µM],–
CCOC(=O)C1CCCN(C(=O)c2ccc3nc(-c4cccc(OC)c4)oc3c2)C1 (configuration not stated),-9.04%,–
CNC(=S)N/N=C/c1ccc(N2CCOCC2)s1,-0.534% [at 46.1 µM],–
CCC(=O)OCc1cnc(C)c2oc(=O)c(C(=O)Nc3ccccc3C(F)(F)F)cc12,1.85% [at 46.1 µM],–
COc1ccc(C(=O)Nc2ccc3c(c2)N(C)C(=O)c2ccccc2S3)cc1OC,-6.52% [at 46.1 µM],–
O=C(N/N=C/c1ccc([N+](=O)[O-])o1)c1sc2ccccc2c1Cl,–,18.4 µM (active)
CN(C)c1ccc(/C=C(\C#N)C(=O)Nc2nc3c(s2)CCN(Cc2ccccc2)C3)cc1,–,1.12 µM (active)
COc1cc(/C=C(/C(=O)c2cccs2)c2nc3ccccc3[nH]2)ccc1O,-7.69%,–
O=c1oc2c3c4c(cc2c(C(F)(F)F)c1CCN1CCOCC1)CCCN4CCC3,–,7.31 µM (active)
COc1ccc2[nH]c(C(=O)N/N=C/c3ccc(OC)c(O)c3)cc2c1,-3.2%,–
N#CC1=C(S)N(c2ccc(F)cc2)C2(CCCCC2)NC1=O,-2.54% [at 46.1 µM],–
CCN(CC)c1ccc(NC(=O)c2cccc(F)c2)c(C)c1,-9.15%,–
CN1C/C(=C\c2ccc(N3CCOCC3)cc2)C(=O)/C(=C/c2ccc(N3CCOCC3)cc2)C1,–,18.4 µM (active)
COc1cc2c(cc1OC)CN(C(=O)c1ccc3nc[nH]c3c1)CC2,-3.55%,–
COc1cc(/C=C2\C(=N)N3N=CSC3=NC2=O)cc(Br)c1OC(=O)c1ccco1,12.1% [at 46.1 µM],–
CCOC(=O)c1c(CC(C)C)csc1/N=C/C1C(=O)CCCC1=O,2.43% [at 46.1 µM],–

Structure (SMILES),"activity, negative = fluorescence increase",Potency
Cc1ccc(NC(=O)c2ccc([N+](=O)[O-])s2)cc1S(=O)(=O)N1CCOCC1,3.79%,–
O=C(CSc1nc2ccccc2s1)c1cc2ccccc2o1,-7.76% [at 46.1 µM],–
Fc1ccc(COc2ccc3ccccc3c2CNc2nn[nH]n2)cc1,-6.32%,–
Cc1cccc(Nc2nnc(SC/C(O)=C(\C#N)c3nc4ccccc4[nH]3)s2)c1,-16.6% [at 46.1 µM],–
CC(=O)c1cccc(-c2ccnc3c2CC(C(=O)Nc2ccc4c(c2)OCO4)O3)c1 (configuration not stated),-0.931%,–
Cn1c(/C=C/c2ccc([N+](=O)[O-])o2)nc2ccccc2c1=O,–,18.4 µM (active)
Cc1ccc(C=NNC(=O)c2cc(-c3cccnc3)nc3ccccc23)o1,-9.91%,–
Cc1ccccc1OCC(=O)NNC(=O)Nc1ccc(Cl)cc1,1.15%,–
O=C(c1ccc(CS(=O)c2ccccc2Cl)o1)N1CCN(c2ccccc2F)CC1 (configuration not stated),-1.16% [at 46.1 µM],–
COc1ccc(S(=O)(=O)NCc2ccccn2)cc1NC(=O)c1ccc(C)cc1,-5.54%,–
CCOC(=O)c1c(-c2ccc(OC)cc2)csc1/N=C/C1=C(O)CCCC1=O,-5.4% [at 46.1 µM],–
O=C(NCC1CCCO1)c1nn2c(C(F)(F)F)cc(-c3cc(Br)cs3)nc2c1Br (configuration not stated),–,13 µM (active)
CCCOC(=O)/C(=C\c1ccc([N+](=O)[O-])o1)NC(=O)c1ccccc1,2.95% [at 46.1 µM],–
CCOC(=O)Nc1ccc2nc(-c3cscn3)[nH]c2c1,-7.25%,–
C[n+]1ccc(/C=C/c2c[nH]c3ccc(F)cc23)cc1,–,14.6 µM (active)
COc1ccccc1N1C(=O)C2C(C(=O)c3ccccc3)=NN(c3ccc(C)cc3)C2C1=O (configuration not stated),-26.3%,–
CC(C)n1cc(/C=C/c2cc[n+](C)cc2)c2ccccc21,–,0.25 µM (active)
CC(=O)c1cccc(-c2ccnc3c2CC(C(=O)Nc2ccc(Cl)cc2)O3)c1 (configuration not stated),1.72%,–
CO/N=C\CC(=O)Nc1ccc(Oc2ccccc2)cc1,-4.61%,–
O=C(NC(=S)N1CCN(C2CCCCC2)CC1)c1ccccc1,13.5% [at 46.1 µM],–
CNc1ccc(/C=C/c2ccnc3ccccc23)cc1,–,18.4 µM (active)
Cc1ccc(NS(=O)(=O)c2cc([N+](=O)[O-])ccc2N/N=C/c2sc(N3CCOCC3)nc2-c2ccccc2)c(C)c1,–,0.158 µM (active)
COc1ccc(/C=N/NC(=O)c2cccnc2)cc1CSc1ccccn1,2.26%,–
Cc1cc(C)n(-c2nc3c(c(=O)[nH]c(=O)n3C)n2CC(O)COc2ccc(Cl)cc2Cl)n1 (configuration not stated),-7.25%,–
Cc1cc(C)cc(C(=O)N2CC(=O)Nc3ccccc32)c1,-15.5%,–
CCCCn1c(N)c(N(CCC(C)C)C(=O)c2ccc([N+](=O)[O-])o2)c(=O)[nH]c1=O,1.21% [at 46.1 µM],–

# Source: PubChem BioAssay AID651812 (National Center for Advancing Translational Sciences (NCATS), 2012)
